A short description of assay [1]: glutamate transport activators, MN-1 cells, MN-1 cell line (AID 1612).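 Also: tested at 1 µM final; 0% = mean of DMSO vehicle wells on each plate; positive means more glutamate uptake than control and negative means less.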 The following applies: MN-1 motor neuron cells, stronger effect = higher value.
Assay [2] can be described thus: GFP-Q80 aggregate reduction, neuronal-like cells, cell-based, NGF-treated PC12, GFPQ80 (AID 1614).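 Also: lower means fewer inclusions and 0 means no inclusions at all.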 To be noted: PC12 NGF-treated GFP-polyQ80 inclusion reduction.
Assay [3] is described as follows: 75Q-TubH aggregate inhibition, S. cerevisiae, yeast (AID 1616). To be noted: S. cerevisiae 75Q-TubH polyglutamine aggregation suppression; stronger effect = higher value.
Assay [4] is described as follows: compounds altering viability of human ES cells (AID 493140).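 Also: cells exposed to compounds for four days before counting.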 The following applies: human embryonic stem cell survival screen; stronger effect = higher value.
Assay [5] can be described thus: Wnt pathway potentiators raising nuclear beta-catenin – imaging, WNT3A-conditioned medium, mouse C2C12, NPC library, primary screen (AID 1117326; in the data active = nuclear beta-catenin stimulation mostly above about 4.2%, no sharp cut-off; inactive = mostly below about 10%). The following applies: stronger effect = higher value.
Assay [6] in a line: compounds altering circadian rhythm period length – cell-based, LOPAC library, luminescence reporter (AID 2774).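 Also: values are relative to mean of DMSO wells on each plate.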 To be noted: circadian reporter cells, at 7 µM, actives lie on both sides.
Assay [7] is described as follows: compounds altering Cy5-DNA-NS3h complex signal – biochemical, LOPAC1280, artefact control for HCV NS3 helicase inhibitor project (AID 687037). The following applies: Cy5-DNA-NS3h complex fluorescence interference counterscreen. In general terms: Counterscreens check selectivity or assay interference.
A short description of assay [8]: P. berghei load reduction in hepatocytes – cell-based, HepG2, luciferase luminescence, HepG2 viability, primary screen (AID 624349; in the data active = parasite load remaining mostly below about 12%, no sharp cut-off; inactive = mostly above about 10%;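 also: 100% = mean of DMSO negative control wells on the same plate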). The following applies: P. berghei liver stage in HepG2, luciferase luminescence, concentration not given here; parasite load remaining: stronger effect = lower value; viability: measured here: HepG2 viability without parasites.
The subject of assay [9] is Hepatitis C virus NS3 helicase. Description: blockers of NS3h binding to ssDNA – biochemical, fluorescence polarization, LOPAC1280 library, primary screen (AID 687035; in the data active = inhibition above about 37%). To be noted: Purified HCV NS3 helicase, Cy5-dT15 ssDNA binding fluorescence polarization; stronger effect = higher value; concentration not given here.

Structures are written as SMILES. Several values for one entry are separate records, joined by “and”; a condition that tells them apart may be missing. Equal values may be shown once. Activity calls are given as the source filed them. Unless noted, no rule for the calls is given here.

Experimental findings from PubChem BioAssay are described below.

The viability is a read-out of living cells in per cent, often relative to untreated cells. In general, inhibition refers to the relative decrease from the control value, in per cent.

Turning to `CCN(CC)CCNC(=O)COc1ccc(OC)cc1`, in assay [1], the glutamate uptake change turned out to be 0.53%. This compound also yielded an inclusion score in [2] of 2. The same compound displayed an aggregation suppression score in assay [3] of 1.23. Also, the survival in assay [4] was 49.8 (inactive). For the same compound, the nuclear beta-catenin stimulation in assay [5] (at 10 µM) was 0.5% (inactive); in assay [5] (stimulation, at 2 µM), 1.9%.
Regarding `NCCCC(=O)O`, the glutamate uptake change in [1] is -3.42%. Moreover, the inclusion score in assay [2] was determined as 2. The aggregation suppression score in assay [3] was determined as 0.665. Further, the period change in [6] was 0.105 h (inactive). Moreover, the fluorescence ratio (interference) in [7] was 1 (inactive). Also, the nuclear beta-catenin stimulation is 2.4% (inactive) in [5] (at 10 µM) and 1.9% in [5] (stimulation, at 2 µM).
Take `CC1CCc2cc(F)cc3c(=O)c(C(=O)O)cn1c23` (stereo not drawn): the glutamate uptake change in [1] came out at 3.94%. The compound further yielded an inclusion score in [2] of 2. For the same compound, in [3], the aggregation suppression score was found to be 0.905. Moreover, the survival in assay [4] is 26.8 (inactive). The nuclear beta-catenin stimulation was 3.1% (inactive) in assay [5] (at 10 µM) and -1.1% in assay [5] (stimulation, at 2 µM).
Regarding `Cn1c(=O)c2c(ncn2C)n(C)c1=O`, the glutamate uptake change in assay [1] is -3.95%. The inclusion score in assay [2] was found to be 2. The aggregation suppression score in assay [3] came to 1.18. The period change in assay [6] is 0.03 h (inactive). In addition, the parasite load remaining in assay [8] was 89.2% (inactive) and 70.9% (inactive). Further, the viability in assay [8] was 73.1% and 94.9%. The inhibition in [9] was -2% (inactive). In [7], the fluorescence ratio (interference) is 1 (inactive). Moreover, the nuclear beta-catenin stimulation in [5] (at 10 µM) is 0.2% (inactive); in [5] (stimulation, at 2 µM), 3.1%.
As for `Cn1c(=O)c2c(ncn2CC(O)CO)n(C)c1=O` (stereo not drawn), in [1], the glutamate uptake change was found to be 0%. In [2], this compound had an inclusion score of 1. The same compound came in with an aggregation suppression score in assay [3] of 1.31. Further, in assay [4], the survival is 34 (inactive). Besides, the nuclear beta-catenin stimulation is -0.1% (inactive) in [5] (at 10 µM) and 0.8% in [5] (stimulation, at 2 µM).
In the case of `NS(=O)(=O)c1cc2c(cc1Cl)NC(C(Cl)Cl)NS2(=O)=O` (stereo not drawn), the glutamate uptake change in [1] is -0.6%. This compound displayed an inclusion score in assay [2] of 2. In addition, the aggregation suppression score in assay [3] worked out at 1.17. Also, the survival in assay [4] was 3.33 (inactive). Further, the nuclear beta-catenin stimulation in assay [5] (at 10 µM) is -0.1% (inactive); in [5] (stimulation, at 2 µM), -0.1%.
Take `NCC1CCC(C(=O)O)CC1` (stereo not drawn): the glutamate uptake change in assay [1] is 10.5%. Further, the inclusion score in [2] stood at 2. Besides, the aggregation suppression score in assay [3] worked out at 1.21. Also, in assay [4], the survival is 17.8 (inactive). The nuclear beta-catenin stimulation in assay [5] (at 10 µM) was 0.7% (inactive); in [5] (stimulation, at 2 µM), 0.5%.
For `CCN(CC)C(=O)N1CCN(C)CC1`, the glutamate uptake change in [1] was -11.4%. Further, the inclusion score in [2] came to 2. This compound also showed an aggregation suppression score in assay [3] of 1.44. The survival in [4] was 18.8 (inactive). Also, the nuclear beta-catenin stimulation in assay [5] (at 10 µM) was -0.1% (inactive); in assay [5] (stimulation, at 2 µM), 0.2%.
As to `CCN(CC)CCOC(=O)C(Cc1cccc2ccccc12)CC1CCCO1` (stereo not drawn), the glutamate uptake change in assay [1] is -20.3%. This compound also came in with an inclusion score in [2] of 2. The aggregation suppression score in assay [3] was 1.03. Also, the survival in assay [4] is 5.33 (inactive). Besides, the nuclear beta-catenin stimulation is 0.6% (inactive) in assay [5] (at 10 µM) and 0.5% in assay [5] (stimulation, at 2 µM).
`CN1C(C(=O)Nc2ccccn2)=C(O)c2sccc2S1(=O)=O`: in assay [1], the glutamate uptake change is -15.9%. Further, the inclusion score in assay [2] stood at 2. Besides, in [3], the aggregation suppression score came out at 0.632. Moreover, the survival in assay [4] was 5.08 (inactive). The nuclear beta-catenin stimulation in [5] (at 10 µM) was 0.8% (inactive); in assay [5] (stimulation, at 2 µM), 1%.
As for `CNC[C@H](O)c1cccc(O)c1`, the glutamate uptake change in [1] was 3.44%. In assay [2], this compound yielded an inclusion score of 2. The aggregation suppression score in assay [3] stood at 1.2. The period change in assay [6] was -0.48 h (inactive). For the same compound, in assay [8], the parasite load remaining is 64.7% (inactive) and 44.2% (inactive); the viability is 77.3% and 99.6%. Besides, the inhibition in assay [9] was -1% (inactive). The fluorescence ratio (interference) in [7] was 1 (inactive). In addition, in assay [5] (at 10 µM), the nuclear beta-catenin stimulation is 1.9% (inactive). For the same compound, the nuclear beta-catenin stimulation in assay [5] (stimulation, at 2 µM) was determined as 1.7%.
As to `NC(=O)c1ncn([C@@H]2O[C@H](CO)[C@@H](O)[C@H]2O)c1O`, in [1], the glutamate uptake change worked out at 20.3%. The same compound showed an inclusion score in assay [2] of 2. Also, the aggregation suppression score in assay [3] stood at 0.757. Besides, the period change in assay [6] was -0.05 h (inactive). Besides, in assay [9], the inhibition was -3% (inactive). Besides, in [7], the fluorescence ratio (interference) is 1 (inactive). For the same compound, the nuclear beta-catenin stimulation in [5] (at 10 µM) is 3% (inactive); in assay [5] (stimulation, at 2 µM), 2.4%.
For the compound `Cc1cc(-c2ccccc2)nnc1NCCN1CCOCC1`, the glutamate uptake change in [1] was determined as 4.73%. The inclusion score in [2] was determined as 1. Further, the aggregation suppression score in assay [3] was determined as 1.11. The survival in [4] is 17.2 (inactive). The nuclear beta-catenin stimulation is 1.4% (inactive) in assay [5] (at 10 µM) and 0.5% in [5] (stimulation, at 2 µM).
`COc1cc(NS(=O)(=O)c2ccc(N)cc2)nc(OC)n1`: in [1], the glutamate uptake change is -20.2%. In addition, the inclusion score in assay [2] turned out to be 2. Moreover, the aggregation suppression score in [3] was determined as 1.32. In addition, in assay [4], the survival was 3.33 (inactive). Also, the nuclear beta-catenin stimulation is 0.5% (inactive) in assay [5] (at 10 µM) and 0.4% in assay [5] (stimulation, at 2 µM).
In the case of `Cc1ccc(C(=O)c2ccc(CC(=O)O)n2C)cc1`, in assay [1], the glutamate uptake change came to 12.3%. Moreover, the inclusion score in [2] is 2. This compound also had an aggregation suppression score in assay [3] of 0.801. Besides, the survival in assay [4] is 3.83 (inactive). Besides, the nuclear beta-catenin stimulation in [5] (at 10 µM) is 5.9% (inactive); in assay [5] (stimulation, at 2 µM), 3.5%.
For the compound `CC(=O)Oc1ccc(C(c2ccc(OC(C)=O)cc2)c2ccccn2)cc1`, the glutamate uptake change in [1] is 13%. In assay [2], the inclusion score is 2. Also, in assay [3], the aggregation suppression score is 1.23. In addition, the survival in assay [4] is 9.25 (inactive). Moreover, the nuclear beta-catenin stimulation is -0.9% (inactive) in assay [5] (at 10 µM) and -2.7% in [5] (stimulation, at 2 µM).
As to `COc1ccccc1OCC(O)CO` (stereo not drawn), in assay [1], the glutamate uptake change is -12.9%. The compound further returned an inclusion score in [2] of 2. For the same compound, the aggregation suppression score in assay [3] is 0.924. Moreover, the survival in assay [4] was 4.75 (inactive). In addition, the nuclear beta-catenin stimulation in [5] (at 10 µM) was 1.9% (inactive); in assay [5] (stimulation, at 2 µM), 0.9%.
For `Cc1ccccc1OCC(O)CO` (stereo not drawn), in [1], the glutamate uptake change came to 18.9%. The compound also returned an inclusion score in assay [2] of 2. The compound further returned an aggregation suppression score in assay [3] of 1.74. Further, in [4], the survival was 11.9 (inactive). Further, the nuclear beta-catenin stimulation in assay [5] (at 10 µM) is 0.8% (inactive); in [5] (stimulation, at 2 µM) it was 2.4%.
As for `c1ccc(CN(CC2=NCCN2)c2ccccc2)cc1`, the glutamate uptake change in assay [1] worked out at 16%. In assay [2], the inclusion score is 2. The compound also registered an aggregation suppression score in [3] of 1.29. Moreover, the survival in assay [4] was 15 (inactive). Further, the nuclear beta-catenin stimulation in [5] (at 10 µM) is 3.4% (inactive); in assay [5] (stimulation, at 2 µM) it was 2.4%.
Turning to `NC(=O)NO`, the glutamate uptake change in [1] came to 1.4%. The inclusion score in assay [2] was 2. Moreover, in [3], the aggregation suppression score is 1.3. Moreover, in assay [6], the period change was -0.055 h (inactive). Also, in [8], the parasite load remaining was 113% (inactive) and 59.4% (inactive); the viability was 74.6% and 101%. In addition, the inhibition in assay [9] was -3% (inactive). The fluorescence ratio (interference) in assay [7] was 1 (inactive). Further, in assay [5] (at 10 µM), the nuclear beta-catenin stimulation is -0.1% (inactive). Besides, the nuclear beta-catenin stimulation in assay [5] (stimulation, at 2 µM) was 4%.
Take `CC1(C)S[C@@H]2[C@H](NC(=O)[C@H](N)c3ccccc3)C(=O)N2[C@H]1C(=O)O`: the glutamate uptake change in assay [1] was -16.2%. Besides, in [2], the inclusion score worked out at 2. The same compound registered an aggregation suppression score in assay [3] of 1.58. Also, the survival in assay [4] is 14.2 (inactive). For the same compound, the nuclear beta-catenin stimulation was -0.1% (inactive) in assay [5] (at 10 µM) and -0.4% in assay [5] (stimulation, at 2 µM).
As to `CCOc1ccc(NC(C)=O)cc1`, the glutamate uptake change in assay [1] is -13.8%. The compound also displayed an inclusion score in assay [2] of 1.5. Moreover, the aggregation suppression score in assay [3] came out at 0.296. For the same compound, in assay [4], the survival is 8.75 (inactive). In addition, the nuclear beta-catenin stimulation in assay [5] (at 10 µM) is -0.6% (inactive); in assay [5] (stimulation, at 2 µM), -0.9%.
For the compound `CCN(CC)CCOC(=O)C(c1ccccc1)c1ccccc1`, the glutamate uptake change in assay [1] turned out to be 15.8%. In addition, the inclusion score in assay [2] was 2. Also, the aggregation suppression score in assay [3] was 0.888. The survival in assay [4] is 11.2 (inactive). Moreover, the nuclear beta-catenin stimulation is 0.8% (inactive) in [5] (at 10 µM) and -1.4% in [5] (stimulation, at 2 µM).
